In PubChem BioAssay AID2100 (National Center for Advancing Translational Sciences (NCATS), 2009):
Screen size: about 300,000 compounds; about 1,200 (0.4%) were called active. Roughly 3% stayed inconclusive and do not appear here. Shown is part of a subset that was picked to be rich in actives. A number with no mark means an inactive call. The call rests on the fitted dose curve; in most records, active means well fitted inhibition curve with a large enough effect; inconclusive means small, poorly fitted or top-dose-only effect, or another doubt; inactive means no such curve, though single readings can be large or run the other way.

What follows are molecules tested against Lysosomal alpha-glucosidase (Homo sapiens) (UniProt P10253) (assay: qHTS Assay for Inhibitors and Activators of Human alpha-Glucosidase Cleavage of Glycogen). Details: recombinant GAA, glycogen substrate, Amplex Red glucose oxidase fluorescence; series mostly up to 76.3 µM; activity change, negative = inhibition: at the top concentration.
Excerpt: NIH Chemical Genomics Center [NCGC] NIH Molecular Libraries Probe Production Centers Network [MLPCN] MLPCN Grant: R03 MH084841-01 Assay Submitter (PI): Wei Zheng NCGC Assay Overview: Alpha-glucosidase is responsible for the hydrolysis of terminal, non-reducing 1,4-linked alpha-D-glucose residues, which releases alpha-D-glucose. It is a lysosomal hydrolase that is required for the degradation of a small percentage (1-3%) of cellular glycogen in humans. Deficiency of this enzyme results in glycogen-storage disease type II (GSDII), also referred to as Pompe disease, an autosomal recessive disorder. Structurally normal glycogen is accumulated in the lysosomes and cytoplasm in affected patients, primarily in muscle tissues. Excessive glycogen storage within lysosomes may interrupt normal functioning of other organelles and leads to cellular injury. In turn, this leads to enlargement and dysfunction of the entire organ involved (eg: cardiomyopathy and muscle weakness). It has been reported that the improper folding and trafficking of alpha-glucosidase resulting from genetic mutations may account for a significant number of Pompe patients. […] We optimized this alpha-glucosidase assay in 1536-well plate format for identification of novel small molecule inhibitors or activators with structures other than the sugar analogs in order to develop new pharmacological chaperones. Previous assays of alpha-Glucosidase have utilized a non-natural fluorescent substrate to probe enzyme activity. The present assay measures enzyme activity on glycogen using a coupled-assay system to glucose oxidase.
NCGC Assay Protocol Summary: This is an enzyme assay using glycogen from bovine liver (Sigma catalog #: G0885) as the substrate and recombinant human alpha-glucosidase as the enzyme preparation. Upon hydrolysis of the substrate, the glucose product can be detected using the Amplex Red Glucose Oxidase Assay Kit (Invitrogen catalog #: A22189). The product of this reaction can be read with a fluorescence plate reader with an excitation at 573 nm and an emission at 610 nm. Data were normalized to the controls for basal activity (without enzyme) and 100% activity (with enzyme). The AC50 values were determined from concentration-response data modeled with the standard Hill equation. Assay buffer for enzyme reaction: 50 mM citric acid (titrated with potassium phosphate to pH 5.0), 0.01% Tween-20 (pH 5.0 is an optimal condition for this enzyme assay) Assay buffer for Amplex Red reaction: Tris-HCl, pH 7.5 1536-well assay protocol for the alpha-glucosidase assay: (1) Add 2 ul/well alpha-glucosidase enzyme solution (4 nM final) (2) Add 23 nL compounds in DMSO solution. The final titration was 0.7 nM to 77 uM. (3) Add 1 ul of glycogen substrate solution (30 ug) (4) Incubate at 37 C for 40 min (5) Add 2 ul tris-HCl buffer with Amplex Red reagents (6) Incubate 45 min at room temperature. (7) Detect the assay plate in a ViewLux plate reader (PerkinElmer) with Ex=573 nm and Em=610nm. Keywords: Alpha-glucosidase, Pompe Disease, pharmacological chaperone, chaperone therapy, high throughput screening, alpha-glucosidase inhibitor, MLSMR, MLSCN, NIH Roadmap, qHTS and NCGC
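Further: the screen sought inhibitors and activators.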
Potency means the concentration at half of the fitted maximal effect.
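Wherever activity change, negative = inhibition is given: 0% = full enzyme reaction and -100% = no-enzyme basal signal.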

SMILES	Potency	activity change, negative = inhibition
COc1ccc(S(=O)(=O)c2cn(C)c3cc(N4CCCCC4)c(F)cc3c2=O)cc1	–	-7.63%
COC(=O)Nc1sc2nc(C)cc(C)c2c1-n1cccc1	–	0.68% [at 76.4 µM]
COC(=O)c1cc(NC(=O)c2ccco2)ccc1N1CCOCC1	–	10.8% [at 76.4 µM]
Cc1ccc(Nc2c(-c3ccc(C)s3)nc3ccccn23)cc1	–	-17.9%
O=C(NNC(=O)c1ccc(Cl)cc1Cl)c1cccs1	–	-13.2% [at 76.4 µM]
COc1ccc(N2CCN(c3ccc([N+](=O)[O-])cc3Cl)CC2)cc1	–	9.13% [at 76.4 µM]
Cc1ccc(Cn2c(CCCNC(=O)C3CCCCC3)nc3ccccc32)cc1	–	-13.5%
COc1ccccc1-c1nc(SC)n[nH]1	–	-3.53% [at 76.4 µM]
COc1ccc(OC)c(Nc2nc(-c3ccc(O)c(O)c3)cs2)c1	28.2 µM (active)	–
CCOc1ccc2nc(N3CCCC(C(=O)Nc4cc(C)ccc4C)C3)sc2c1 (configuration not stated)	–	-4.5%
CC(=O)C1(C)N(O)C(C)(C)C(c2cccs2)=[N+]1[O-] (configuration not stated)	–	1.27% [at 76.4 µM]
CCCS(=O)(=O)Nc1c(C(=O)O)[nH]c2ccccc12	3.55 µM (active)	–
COc1cc(OC)nc(NC(=O)CCl)n1	–	-2.2% [at 76.4 µM]
COc1cccc2c(N/N=C/c3ccco3)cc(C)nc12	8.84 µM (active)	–
Cc1cc2cc3c(N)[nH]nc3nc2cc1C	8.91 µM (active)	–
Cc1cccc(OCC(=O)N(Cc2ccc(C(C)C)cc2)Cc2ccco2)c1C	–	9.65%
Cc1ccc(C)n1-c1nnc(N2CCC(C(=O)NCc3ccc(F)cc3)CC2)s1	–	5.06%
CC1=CC(C)(C)N(C(=O)CSc2nnc(-c3ccccc3)o2)c2ccc(C)cc21	–	-4.74% [at 76.4 µM]
CC1=Nc2cc(C(=O)N3CCC(C)CC3)ccc2Sc2ccc(Cl)cc21	–	-8.37%
COc1cc2ccccc2cc1C(=O)Nc1ccc(N2CCOCC2)cc1	–	4.76% [at 76.4 µM]
COc1ccc(Cn2cc(C(=O)c3ccc(C)cc3)c(=O)c3cc(OC)c(OC)cc32)cc1	–	-8.05%
O=C(CN1CCN(c2ccc(O)cc2)CC1)Nc1ccc(-c2ccccc2)cc1	10 µM (active)	–
CCOC(=O)c1oc2ccc(S(=O)(=O)n3nc(-c4ccccc4OC)cc3N)cc2c1C	–	1.61%
CCOc1ccc(N(CC)S(=O)(=O)N2CCCC(C(=O)NCc3ccc(Cl)cc3)C2)cc1 (configuration not stated)	–	-6.48%
Cc1c(C)c2ccc(OCC(=O)N3CCC(C(=O)O)CC3)c(C)c2oc1=O	–	7.97%
Cc1cccc(NC(=O)N2CCC(CN3CCc4ccccc4C3)CC2)c1C	–	9.41%

SMILES	Potency	activity change, negative = inhibition
Cc1nnc(NCc2ccccc2)c2c1nnn2Cc1ccc(F)cc1	–	-8.32%
CCOC(=O)c1c(C)oc2ccc(N(C(=O)c3ccncc3)S(=O)(=O)c3ccc(CC)cc3)cc12	–	-5.49%
COc1ccccc1CNC(=O)CCn1c(=O)c2ccccc2n(CC(=O)Nc2cccc(Cl)c2)c1=O	–	-11.3%
CC(Nc1ccc(-c2nc(-c3ccco3)no2)cc1[N+](=O)[O-])c1ccccc1 (configuration not stated)	–	-6.17%
COc1ccc2c(c1)C(C)=CC(C)(C)N2C(=O)CNCc1ccc2c(c1)OCO2	–	-16.1% [at 76.4 µM]
CCCn1c2ccccc2c2cnn(CC(=O)NCC3CCN(Cc4ccc(C)cc4)CC3)c(=O)c21	–	-3.9%
CCc1cccc(NC(=O)CN(C)S(=O)(=O)c2ccc3[nH]c4c(c3c2)CCCC4)c1	–	4.13%
CN1C(=O)c2cccc3c(N)ccc(c23)C1=O	–	5.15% [at 76.4 µM]
COc1ccc(C)cc1Nc1nc(-c2c(C)[nH]c3ccccc23)cs1	–	9.48% [at 76.4 µM]
Cc1c(C)c(C)c2[nH]c(=S)[nH]c2c1C	–	4.09% [at 76.4 µM]
COc1ccccc1C1=Nc2cccc3cccc(c23)N1	17.6 µM (active)	–
CCN(CC)S(=O)(=O)c1cc([N+](=O)[O-])ccc1N=Nc1c(O)n(C)c2ccccc12	–	-1.84% [at 76.4 µM]
O=C(CCc1ccccc1)NNc1ccc(F)cc1	20 µM (active)	–
CC(NC(=O)CCc1cn(Cc2ccccc2Cl)c2ccccc12)c1ccccc1 (configuration not stated)	–	-9.52%
Fc1ccccc1N=C1Nc2cccc3cccc1c23	–	7.79% [at 76.4 µM]
Cc1ccc(C(=O)NNC(=O)c2cccs2)cc1	–	3.51% [at 76.4 µM]
CCN1C(=O)c2cccc3c(N)ccc1c23	28.2 µM (active)	–
Cc1cc(C(=O)NNS(=O)(=O)c2ccccc2C(F)(F)F)nn1C(C)(C)C	–	-13.5% [at 76.4 µM]
CC1CCN(c2nc3ccc(C(=O)N4CCN(c5ccccc5)CC4)cc3s2)CC1	–	-11.9%
O=C(CCl)NNc1cccc(Cl)n1	20 µM (active)	–
O=[N+]([O-])c1ccc(N(CCO)Cc2ccccc2)c([N+](=O)[O-])c1	10 µM (active)	–
O=C(CCc1ccccc1)NNC(=O)c1ccc(Br)cc1	–	10.6% [at 76.4 µM]
CC(C)S(=O)(=O)c1oc(-c2ccc(F)cc2)nc1S(=O)(=O)c1ccc(F)cc1	–	-4.7%
CC(=O)Oc1cccc(N2C(=O)C3CC=C(Cl)CC3C2=O)c1 (configuration not stated)	–	5.61% [at 76.4 µM]
COc1ccc(-c2csc(Cc3nc(O)cs3)n2)cc1	–	-14.2% [at 76.4 µM]
CC(=O)Oc1cccc(N2C(=O)CC(Nc3ccc(N4CCOCC4)cc3)C2=O)c1 (configuration not stated)	35.5 µM (active)	–
